Inconclusive results are not listed. Where a call stands in place of a potency, no number is given. The source made the active and inactive calls. Calls follow the shape of the dose curve; as a rule, active = well fitted activation curve with a large enough effect; inconclusive = small, poorly fitted or top-dose-only effect; inactive = flat fitted curve, though single readings scatter.

Sequence of Luciferin 4-monooxygenase (Photinus pyralis) (P08659 whole entry, looked up): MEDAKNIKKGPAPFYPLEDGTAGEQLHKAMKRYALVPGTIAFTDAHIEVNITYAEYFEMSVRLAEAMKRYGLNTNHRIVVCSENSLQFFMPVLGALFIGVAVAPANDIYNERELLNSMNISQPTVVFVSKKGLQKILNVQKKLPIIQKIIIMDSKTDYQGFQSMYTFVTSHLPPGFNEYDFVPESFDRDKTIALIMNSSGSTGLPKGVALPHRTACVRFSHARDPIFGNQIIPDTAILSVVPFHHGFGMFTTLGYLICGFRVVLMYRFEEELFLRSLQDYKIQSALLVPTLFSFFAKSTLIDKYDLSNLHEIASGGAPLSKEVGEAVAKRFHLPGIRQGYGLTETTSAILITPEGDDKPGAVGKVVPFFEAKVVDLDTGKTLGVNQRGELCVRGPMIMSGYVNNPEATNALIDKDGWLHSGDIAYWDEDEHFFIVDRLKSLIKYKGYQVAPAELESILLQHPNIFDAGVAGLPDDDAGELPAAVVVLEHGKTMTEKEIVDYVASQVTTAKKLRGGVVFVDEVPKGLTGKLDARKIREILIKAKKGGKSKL

The assay deals with Luciferin 4-monooxygenase (Photinus pyralis) (UniProt P08659). The assay is described as follows: FLuc inhibitory activity for the follow-up compounds in a cell-based translational read-through assay (72 hour incubation). To be noted: GripTite 293 FLucUGA read-through, luminescence; series mostly up to 38.3 µM. An excerpt:
NCGC Assay Overview: Firefly (Photinus pyralis) luciferase is one of the most commonly used transcriptional reporters. It is considered one of the more dynamically responsive reporters - that is, responsive to changes in reporter transcription - as it requires no post-translational modifications and is enzymatically active directly after protein synthesis (Wood, 1998). With no endogenous expression in mammalian cells and without the requirement of external excitation, it offers very little background signal, thus generally providing excellent signal to background for most assays. Previous profiling work to determine the prevalence of compounds that affect FLuc enzymatic activity (PubChem AID 411) identified that ~3% of the MLSMR library (then at ~72K) inhibited FLuc (Auld et al., 2008). […] Of the compounds identified in this profile that inhibited FLuc, 151 compounds were selected for further analysis, in an effort to better understand their mode of inhibiting FLuc. The assay described here was to determine the activity of the compounds in a cell-based firefly luciferase reporter gene assay originally designed to identify compounds that enchanced translational read-through of a FLuc cDNA that contained a premature stop codon (Auld et al., 2009; Auld et al., 2010). Compounds that enhance translational read-through or compounds that stabilize FLuc intracellularly are identified as active compounds in the assay.
NCGC Assay Protocol Summary: Reagents: Transient transfection of FlucUGA construct: TransFast Transfection Reagent (Promega #E2431); FLucUGA construct (refer to Auld et al., 2009) #GripTite 293 MSR Cell Line (Invitrogen #R795-07) #Complete growth media: DMEM (Invitrogen #11965), 10% HIFBS, 0.1mM MEM NEAA, 5mL/L pen-strep (of 5000U/mL stock), 600ug/mL Geneticin #Assay media: DMEM without phenol red (Invitrogen #21063), 5% charcoal-stripped HIFBS (Hyclone #SH30071.03), 0.1mM MEM NEAA In-house detection reagent: 300mM Tris-HCl, 300mM Trizma base, 300mM MgCl, 1% Triton-X100, 5mM DTT, 500uM Coenzyme A trilithium salt (Sigma #C3019),450uM ATP (Sigma #A7699), 1mM D-luciferin sodium salt monohydrate (Biosynth #L8240) Control compounds used were two known firefly luciferase inhibitors (3-(5-(3-chlorophenyl)-1,2,4-oxadiazol-3-yl)benzoic acid and 5-(2-fluorophenyl)-3-phenyl-1,2,4-oxadiazole), and DMSO. Assay Summary: Transient transfection of FlucUGA construct: Day 1: GripTite cells were plated in T175 flasks at a density of 1.75 x 10^7 cells/T175 flask in complete growth media without Geneticin and allowed to grow ON in a 37 degrees Celsius incubator. Day 2: Cells in T175 flask were transfected - with 10ug of DNA and 30uL Transfast in 12mL complete growth media without serum and without Geneticin for 4 hours at 37 degrees Celsius. After incubation, cells were trypsinized, spun down, and resuspended to a concentration of 3.3 x 10^5 cells/mL in assay media. 6uL of cells in assay buffer were dispensed at 2000cells/well (3.3 x 10^5 cells/mL) into Greiner solid-white TC-treated 1536-well plates using a Multidrop Combi (Thermo Fisher Scientific). Plates were incubated for one hour at 37 degree Celsius, 95% humidity, 5% CO2. These assay plates were then treated with 23nL of compound or DMSO using a Kalypsys pin tool, which allows for delivery of a 12-point titration of each compound to the assay plate, with a final compound concentration ranging from approximately ~38uM to 0.2nM. Assay plates were then incubated for 72 hours. After incubation, plates were washed three times with DPBS (7uL/well). After the third wash, 6uL of DPBS was added to each well. 3uL of 3X luciferase detection reagent was then added to each well using a flying reagent dispenser (FRD). After a 15 minute incubation to allow for cell lysis, luciferase activity was measured using a ViewLux CCD imager (PerkinElmer), with an average exposure time of 2-12 seconds.
Turning to `Nc1ccc(-c2nc3cc(N)ccc3s2)cc1`, the Potency is 22.5 µM (active).
As for `CC(=O)Nc1cccc(-c2nc3ccccc3s2)c1C`, the Potency entry is “inactive”.
Consider `COc1ccc2nc(NC(=O)c3cccc(S(=O)(=O)N4CCOCC4)c3)sc2c1`, for which the Potency result is “inactive”.
The value for `O=C(Nc1ccccc1C(=O)O)c1cc(S(=O)(=O)Nc2cccc(F)c2)ccc1Cl` was “inactive”.
The value for `Cc1ccc(NS(=O)(=O)c2ccc(Cl)c(C(=O)Nc3cccc(C(=O)O)c3)c2)cc1` was “inactive”.
As to `COc1ccc(-c2nc3ccccc3s2)cc1O`, the Potency is 14.2 µM (active).
As for `Cc1ccc2nc(-c3ccc(N)cc3)sc2c1`, the Potency is 1.42 µM (active).
Regarding `CC(C)Oc1ccc(C(=O)Nc2ccc(-c3nc4ccccc4s3)cc2)cc1`, the Potency result is “inactive”.
In the case of `O=C(Nc1ccccc1C(=O)O)c1cccc(S(=O)(=O)Nc2ccc(Br)cc2)c1` it was “inactive”; in that of `Cc1ccc(C(=O)O/N=C(\N)c2ccccn2)c(Cl)c1`, 1.26 µM (active); in that of `COc1ccc(-c2nc3ccccc3s2)cc1NC(=O)c1ccc(F)cc1`, “inactive”.
Consider `O=C(Nc1ccc(-c2nc3ccccc3s2)cc1)C1=COCCO1`, for which the Potency is 0.318 µM (active).
`Cc1c(NS(C)(=O)=O)cccc1-c1nc2ccccc2s1`: the Potency result was “inactive”.
The value for `Cc1ccc(C(=O)Nc2ccc(C(=O)O)cc2)cc1S(=O)(=O)NCc1ccccc1` was “inactive”.
The value for `O=C(O)c1ccc(NC(=O)c2cccc(NC(=O)c3cccs3)c2)cc1` was “inactive”.
`CCOc1ccc(C(=O)Nc2ccccc2C(=O)O)cc1`: the Potency was 14.2 µM (active).
In the case of `Cc1cccc(NS(=O)(=O)c2cccc(C(=O)Nc3cccc(C(=O)O)c3)c2)c1` it was “inactive”.
As to `O=C(Cc1ccc(Cl)cc1)Nc1cccc(C(=O)Nc2ccccc2C(=O)O)c1`, the Potency result is “inactive”.
In the case of `O=C(Nc1ccccc1C(=O)O)c1cccc(NC(=O)c2ccccc2Cl)c1` it was “inactive”; in that of `COc1cc(C(=O)Nc2cc(C)c(O)c(-c3nc4ccccc4s3)c2)cc(OC)c1OC`, “inactive”; in that of `COc1cccc(-c2nc3ccccc3s2)c1`, 3.56 µM (active).
As to `COc1ccc2nc(NC(=O)c3ccc(S(=O)(=O)N4CCCC(C)C4)cc3)sc2c1` (stereo not given), the Potency result is “inactive”.
The value for `c1ccc2sc(-c3ccc4c(c3)OCO4)nc2c1` was 1.79 µM (active); that for `Cc1ccc(S(=O)(=O)N2CCN(C(=O)c3ccccc3-c3nc4ccccc4s3)CC2)c(C)c1` was “inactive”; that for `O=C(Nc1cccc(-c2nc3ccccc3s2)c1)C1=COCCO1` was “inactive”.
Consider `COc1ccc2nc(NC(=O)c3nc(S(=O)(=O)Cc4ccc(C)cc4)ncc3Cl)sc2c1`, for which the Potency entry was “inactive”.
In the case of `CN(C)S(=O)(=O)c1ccc(C(=O)Nc2cccc(C(=O)O)c2)cc1` it was “inactive”; in that of `COc1ccc(CC(=O)Nc2cccc(C(=O)Nc3ccccc3C(=O)O)c2)cc1OC`, “inactive”; in that of `O=C(Cc1ccccc1)Nc1ccc(C(=O)Nc2ccccc2C(=O)O)cc1`, “inactive”.
In the case of `COc1ccc(C(=O)Nc2ccccc2C(=O)N/N=C/c2ccc(O)c(OC)c2)cc1` it was “inactive”; in that of `O=C(Nc1ccccc1C(=O)O)c1cccc(C(=O)Nc2ccccc2C(=O)O)c1`, “inactive”; in that of `Cc1ccc2sc(-c3ccc(N)cc3)nc2c1`, 0.356 µM (active).
As to `Cc1ccc(S(=O)(=O)N2CCOCC2)cc1C(=O)Nc1ccccc1C(=O)O`, the Potency entry is “inactive”.
The value for `CC(C)(C)NC(=O)c1ccccc1-c1nc2ccccc2s1` was “inactive”.
As for `COc1ccc2nc(NC(=O)c3cnccn3)sc2c1`, the Potency is 3.56 µM (active).
In the case of `COc1cc(OC)cc(C(=O)Nc2ccc(-c3nc4ccccc4s3)c(C)c2)c1` it was “inactive”; in that of `O=C(O)c1cccc(NC(=O)c2cccc(S(=O)(=O)N3CCc4ccccc4C3)c2)c1`, “inactive”.
As to `Cc1ccc2sc(-c3ccc(NC(=O)c4cc(-n5cnnc5)ccc4Cl)cc3)nc2c1`, the Potency is 14.2 µM (active).
For `COc1ccccc1C(=O)Nc1ccc(C(=O)O)cc1`, the Potency entry is “inactive”.
In the case of `O=C(O)c1cccc(NC(=O)c2cccc(S(=O)(=O)Nc3cccc(F)c3)c2)c1` it was “inactive”.

These data come from PubChem BioAssay AID602478 (National Center for Advancing Translational Sciences (NCATS), 2012).
